The panel holds about 83,000 compounds, 20% with a hit somewhere; the sample as a whole holds those more often.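 Step 1: grow cells in 96-well plates. Step 2: add test compound at a single concentration. Step 3: incubate 48 h. Step 4: record percent growth.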 The source made the active and inactive calls. The calls were made as follows: active = growth percent below 10; inactive = the rest.
How the values were obtained:
Assay in all cases: NCI-60 one-dose screen, 48 h (100 = growth as untreated, 0 = no growth, -100 = all killed)
Conditions in all cases: 10 µM
HCT-15 colon = system: HCT-15 colon
HT29 colon = system: HT29 colon
SNB-75 CNS = system: SNB-75 CNS
SNB-19 CNS = system: SNB-19 CNS
U251 CNS = system: U251 CNS
PC-3 prostate = system: PC-3 prostate
SK-MEL-5 melanoma = system: SK-MEL-5 melanoma
UACC-62 melanoma = system: UACC-62 melanoma
LOX IMVI melanoma = system: LOX IMVI melanoma
SK-MEL-28 melanoma = system: SK-MEL-28 melanoma
SK-MEL-2 melanoma = system: SK-MEL-2 melanoma
SN12C renal = system: SN12C renal
UO-31 renal = system: UO-31 renal
TK-10 renal = system: TK-10 renal
ACHN renal = system: ACHN renal
CAKI-1 renal = system: CAKI-1 renal
A498 renal = system: A498 renal
CCRF-CEM leukemia = system: CCRF-CEM leukemia
MOLT-4 leukemia = system: MOLT-4 leukemia

Measured: growth

C=CCN1C(=O)/C(=C\c2ccc3c(c2)CCC3)SC1=S
inactive: HCT-15 colon 98.8% | HT29 colon 97.4% | SNB-75 CNS 99.9% | SNB-19 CNS 94.2% | U251 CNS 100% | PC-3 prostate 107% | SK-MEL-5 melanoma 99.6% | UACC-62 melanoma 99.2% | LOX IMVI melanoma 98.5% | SK-MEL-28 melanoma 113% | SK-MEL-2 melanoma 94.6% | SN12C renal 102% | UO-31 renal 85.6% | TK-10 renal 108% | ACHN renal 97.1% | CAKI-1 renal 97.5% | A498 renal 98.9% | CCRF-CEM leukemia 103% | MOLT-4 leukemia 85.9%

COc1ccc(-c2cc(/C=C3\C(=O)Nc4cc(Cl)ccc43)[nH]n2)cc1
inactive: HCT-15 colon 28.6% | SNB-19 CNS 49% | U251 CNS 40.1% | PC-3 prostate 14% | SK-MEL-5 melanoma 25.1% | UACC-62 melanoma 32.4% | LOX IMVI melanoma 38.2% | SK-MEL-28 melanoma 50.5% | SN12C renal 41.7% | UO-31 renal 27.2% | TK-10 renal 58.1% | ACHN renal 44.9% | CAKI-1 renal 29.6% | A498 renal 58.3% | CCRF-CEM leukemia 18.6% | MOLT-4 leukemia 21.7%
active: HT29 colon 1.13% | SNB-75 CNS -27.5% | SK-MEL-2 melanoma -0.387%

CCOC(=O)Cn1nnc(-c2ccc(OCc3ccccc3F)cc2)n1
inactive: HCT-15 colon 88.5% | HT29 colon 92.4% | SNB-75 CNS 57.8% | SNB-19 CNS 93.9% | U251 CNS 99% | PC-3 prostate 89% | SK-MEL-5 melanoma 91.5% | UACC-62 melanoma 81.4% | LOX IMVI melanoma 85.2% | SK-MEL-28 melanoma 72.9% | SK-MEL-2 melanoma 100% | SN12C renal 98.2% | UO-31 renal 58% | TK-10 renal 105% | ACHN renal 84.6% | CAKI-1 renal 76.5% | A498 renal 40.9% | CCRF-CEM leukemia 92.4% | MOLT-4 leukemia 90%

O=S(=O)(O)C1(O)CCCCC1
inactive: HCT-15 colon 87.3% | HT29 colon 59% | SNB-75 CNS 82.3% | SNB-19 CNS 87.8% | U251 CNS 99.3% | PC-3 prostate 77.6% | SK-MEL-5 melanoma 92.9% | UACC-62 melanoma 96.8% | LOX IMVI melanoma 97.7% | SK-MEL-28 melanoma 102% | SK-MEL-2 melanoma 90.1% | SN12C renal 99.3% | UO-31 renal 58.9% | TK-10 renal 169% | ACHN renal 72.9% | CAKI-1 renal 76% | A498 renal 112% | CCRF-CEM leukemia 92.8% | MOLT-4 leukemia 87.9%

CCOC(=O)c1ccc(N(C=O)CCC(=O)CCl)cc1
inactive: HCT-15 colon 17.8% | SNB-75 CNS 26.5% | SNB-19 CNS 59.4% | PC-3 prostate 26% | UACC-62 melanoma 13% | SK-MEL-28 melanoma 34% | SK-MEL-2 melanoma 15.3%
active: HT29 colon 1.42% | U251 CNS 4.55% | SK-MEL-5 melanoma 2.68% | LOX IMVI melanoma 3.93% | SN12C renal 7.96% | UO-31 renal -86.3% | TK-10 renal -18% | ACHN renal -37.4% | CAKI-1 renal -19.9% | A498 renal -13.5% | CCRF-CEM leukemia -31.4% | MOLT-4 leukemia -13.7%

Brc1ccc(-c2cn3ccnc3c(-c3ccc(Br)cc3)n2)cc1
active: HT29 colon 9.88%
inactive: HCT-15 colon 21.6% | SNB-75 CNS 35.6% | SNB-19 CNS 75.8% | U251 CNS 39.2% | PC-3 prostate 66.3% | SK-MEL-5 melanoma 46.3% | UACC-62 melanoma 43.6% | LOX IMVI melanoma 43.2% | SK-MEL-28 melanoma 62.2% | SK-MEL-2 melanoma 30.8% | SN12C renal 53.7% | UO-31 renal 41.6% | TK-10 renal 84.2% | ACHN renal 54.6% | CAKI-1 renal 39.6% | A498 renal 35.9% | CCRF-CEM leukemia 44.8% | MOLT-4 leukemia 30.4%

Cc1cc2cc3c(=O)[nH]c(=O)cc-3n(CC(O)C(O)C(O)CO)c2cc1C (centres undefined)
inactive: HCT-15 colon 105% | HT29 colon 110% | SNB-75 CNS 103% | SNB-19 CNS 114% | U251 CNS 104% | PC-3 prostate 99.9% | SK-MEL-5 melanoma 110% | UACC-62 melanoma 112% | LOX IMVI melanoma 99.8% | SK-MEL-28 melanoma 114% | SK-MEL-2 melanoma 120% | SN12C renal 113% | UO-31 renal 99.2% | TK-10 renal 125% | ACHN renal 75.1% | CAKI-1 renal 87.9% | A498 renal 109% | CCRF-CEM leukemia 105% | MOLT-4 leukemia 99.8%

Cc1cccc2c1O/C(=C\c1ncc([N+](=O)[O-])n1C)C2=O
active: HCT-15 colon 5.68% | HT29 colon -21% | SNB-75 CNS 8.32% | SNB-19 CNS -5.53% | U251 CNS -17.5% | PC-3 prostate -22.4% | SK-MEL-5 melanoma -92.2% | UACC-62 melanoma -66.3% | LOX IMVI melanoma -39.6% | SK-MEL-28 melanoma -17.8% | SK-MEL-2 melanoma -45.3% | SN12C renal -48.5% | UO-31 renal -38.9% | TK-10 renal -34.3% | ACHN renal 4.76% | CAKI-1 renal -29.7% | A498 renal -72.7% | CCRF-CEM leukemia 5.23% | MOLT-4 leukemia -0.52%

Cc1cc(C)c(C(=O)OC(C)CNC2CCCCC2)c(C)c1 (centres undefined)
inactive: HCT-15 colon 97.5% | HT29 colon 90.5% | SNB-75 CNS 92.1% | SNB-19 CNS 97.5% | U251 CNS 97.8% | PC-3 prostate 93.9% | SK-MEL-5 melanoma 101% | UACC-62 melanoma 103% | LOX IMVI melanoma 88.3% | SK-MEL-28 melanoma 105% | SK-MEL-2 melanoma 95% | SN12C renal 100% | UO-31 renal 68.6% | TK-10 renal 92% | ACHN renal 97.8% | CAKI-1 renal 97% | A498 renal 92.1% | CCRF-CEM leukemia 89.7% | MOLT-4 leukemia 84.7%

COc1ccc(NC(=O)c2sc3nc4c(cc3c2N)C(O)CCC4)cc1 (centres undefined)
inactive: HCT-15 colon 95.5% | HT29 colon 97.8% | SNB-75 CNS 110% | SNB-19 CNS 97.1% | U251 CNS 105% | PC-3 prostate 95.7% | SK-MEL-5 melanoma 99.5% | UACC-62 melanoma 98.9% | LOX IMVI melanoma 102% | SK-MEL-28 melanoma 102% | SK-MEL-2 melanoma 96% | SN12C renal 99.8% | UO-31 renal 86.4% | TK-10 renal 122% | ACHN renal 113% | CAKI-1 renal 92.7% | CCRF-CEM leukemia 101% | MOLT-4 leukemia 92.8%
active: A498 renal -8.3%

COc1ccc(CCc2nc3cc(-c4c(C)noc4C)ccc3n2CCN2CCOCC2)cc1
inactive: HCT-15 colon 52.8% | HT29 colon 12.8% | SNB-75 CNS 27.8% | SNB-19 CNS 48.9% | U251 CNS 17% | PC-3 prostate 11.8% | UACC-62 melanoma 20% | LOX IMVI melanoma 50.2% | SK-MEL-28 melanoma 33.6% | SK-MEL-2 melanoma 49.6% | SN12C renal 31.2% | TK-10 renal 24% | CAKI-1 renal 57.2% | A498 renal 58.6% | CCRF-CEM leukemia 42.7% | MOLT-4 leukemia 73%
active: SK-MEL-5 melanoma -0.324% | UO-31 renal 4.71% | ACHN renal -0.152%

O=C(NC1CCN(Cc2ccccc2)CC1)c1cc(-c2ccncc2)nc2ccc(Cl)cc12
active: U251 CNS 7.4% | UACC-62 melanoma 7.85% | CCRF-CEM leukemia 2.77% | MOLT-4 leukemia 7.58%
inactive: HCT-15 colon 24.2% | HT29 colon 19.9% | SNB-75 CNS 68.7% | SNB-19 CNS 24.8% | PC-3 prostate 33.9% | SK-MEL-5 melanoma 16% | LOX IMVI melanoma 15.3% | SK-MEL-28 melanoma 46.5% | SK-MEL-2 melanoma 44.1% | SN12C renal 27.3% | UO-31 renal 11.9% | TK-10 renal 61.4% | ACHN renal 19.9% | CAKI-1 renal 13.4% | A498 renal 11%

Cc1nc(Nc2nc3ccccc3o2)nc(-c2cccc([N+](=O)[O-])c2)c1C(=O)Nc1ccc(F)c(Cl)c1
inactive: HCT-15 colon 15.5% | SNB-75 CNS 17.8% | SNB-19 CNS 11.7% | UACC-62 melanoma 17.1% | SK-MEL-28 melanoma 13.2% | UO-31 renal 11.3% | ACHN renal 12.9% | CCRF-CEM leukemia 22.8%
active: HT29 colon 6.31% | U251 CNS 3.14% | PC-3 prostate 6.84% | SK-MEL-5 melanoma 0.624% | LOX IMVI melanoma 0.0269% | SK-MEL-2 melanoma -33.7% | SN12C renal 7.04% | TK-10 renal 8.62% | CAKI-1 renal 9.69% | A498 renal -37.2% | MOLT-4 leukemia -23.7%

C=CCNC(=S)NN
inactive: HCT-15 colon 90.7% | HT29 colon 55.5% | SNB-75 CNS 95.3% | SNB-19 CNS 94.4% | U251 CNS 77.4% | PC-3 prostate 58.4% | SK-MEL-5 melanoma 99.5% | UACC-62 melanoma 99.6% | LOX IMVI melanoma 97.3% | SK-MEL-28 melanoma 104% | SK-MEL-2 melanoma 99.1% | SN12C renal 81.7% | UO-31 renal 61.7% | TK-10 renal 96.2% | ACHN renal 94.1% | CAKI-1 renal 91.6% | A498 renal 81% | CCRF-CEM leukemia 63.2% | MOLT-4 leukemia 64.6%

COc1ccc(-c2cc(=O)n(-c3nc4ccccc4[nH]3)[nH]2)cc1OC
active: CCRF-CEM leukemia -4.05% | MOLT-4 leukemia -32%
inactive: HCT-15 colon 32% | HT29 colon 109% | SNB-75 CNS 60.2% | SNB-19 CNS 63.2% | U251 CNS 45.9% | PC-3 prostate 62.5% | SK-MEL-5 melanoma 62.7% | UACC-62 melanoma 31% | LOX IMVI melanoma 61.8% | SK-MEL-28 melanoma 84% | SK-MEL-2 melanoma 51% | SN12C renal 75% | UO-31 renal 56.1% | TK-10 renal 93.9% | ACHN renal 57.6% | CAKI-1 renal 38.7% | A498 renal 30.9%

Cc1ncc([N+](=O)[O-])n1CCOc1ccc(C(=O)/C=C/c2ccc(C(F)(F)F)cc2)cc1
inactive: HCT-15 colon 38.1% | HT29 colon 29.7% | SNB-75 CNS 60.1% | SNB-19 CNS 69.7% | U251 CNS 51.7% | PC-3 prostate 50.6% | SK-MEL-5 melanoma 78.4% | UACC-62 melanoma 67.5% | LOX IMVI melanoma 57.3% | SK-MEL-28 melanoma 88.2% | SK-MEL-2 melanoma 81% | SN12C renal 77.9% | UO-31 renal 40.6% | TK-10 renal 72.4% | ACHN renal 80.7% | CAKI-1 renal 81.3% | A498 renal 74.5% | CCRF-CEM leukemia 27.5% | MOLT-4 leukemia 28.3%

Reference: PubChem BioAssay (NCI)
